# PubChem BioAssay (NCI)
# About 83,000 compounds went through this panel and 20% of them were active in at least one assay; those are over-represented in the sample as a whole.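 Negative percent growth values reflect cell death: -40 means 40% of the cells present at the start died, and -100 means all died.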 A number with no mark means an inactive call. The source made the active and inactive calls. Rule for the calls: active = growth percent below 10; inactive = the rest.
# Key:
# Assay in all cases: NCI-60 one-dose screen, 48 h (100 = growth as untreated, 0 = no growth, -100 = all killed)
# Details in all cases: 10 µM unless noted
# [1] = system: NCI-H23 lung
# [2] = system: NCI-H226 lung
# [3] = system: NCI-H322M lung
# [4] = system: HOP-62 NSCLC
# [5] = system: NCI-H460 lung
# [6] = system: HOP-92 NSCLC
# [7] = system: NCI-H522 lung
# [8] = system: A549/ATCC NSCLC
# [9] = system: 786-0 renal
# [10] = system: COLO 205 colon
# [11] = system: DU-145 prostate
# [12] = system: K-562 leukemia
# [13] = system: MALME-3M melanoma
# [14] = system: MDA-MB-231 breast
# [15] = system: RXF 393 renal
# [16] = system: SF-268 CNS
# [17] = system: SF-295 CNS
# [18] = system: SF-539 CNS
# [19] = system: UACC-257 melanoma
# [20] = system: M14 melanoma
SMILES,growth [1],growth [2],growth [3],growth [4],growth [5],growth [6],growth [7],growth [8],growth [9],growth [10],growth [11],growth [12],growth [13],growth [14],growth [15],growth [16],growth [17],growth [18],growth [19],growth [20]
COc1cccc(/C=N/NC(=O)c2ccccc2N2CCCC2)c1O,53.3%,71.7%,49.6%,46.9%,20.9%,47.6%,-34.1% (active),70.5%,53.4%,54.3%,68%,13.6%,75.7%,47.8%,63.8%,38.8%,86.2%,61.8%,-29.8% (active),
O=C1Nc2c(C(=O)O)cccc2/C1=N/c1n[nH]c(=S)s1,87.8%,86.2%,95.6%,79.7%,93.4%,96.1%,81.1%,85.5%,91.3%,118%,98.5%,41.3%,105%,86.2%,112%,83.3%,94.7%,91.9%,99.6%,
Cc1ccc(S(=O)(=O)Oc2ccc3sc4cccc(NCCN(C)C)c4c(=O)c3c2)cc1,-93.5% (active),-71.9% (active),-88.1% (active),-89.6% (active),-92.7% (active),-77.4% (active),-81.7% (active),-74.1% (active),-85.7% (active),-83.8% (active),-89.5% (active),-64.6% (active),-99.4% (active),-96.7% (active),-87.4% (active),-82.1% (active),-92.3% (active),-95.3% (active),-80.6% (active),
Cc1nc2ccccc2c(/C=C/c2ccccc2)c1C(=O)/C=C/c1ccccc1,28.7%,65.1%,43.8%,6.52% (active),-20.8% (active),79.6%,15.9%,23.2%,31.5%,15.7%,12.6%,9.41% (active),37.5%,29.8%,21.1%,40.2%,45.8%,8.18% (active),9.71% (active),
C=CC(=O)Nc1ccc(Oc2nccc(Nc3nnc(-c4ccc(C)cc4)s3)n2)cc1,79.9%,86.2%,98.7%,83.5%,59.9%,72.4%,24.3%,77%,70.8%,100%,78.5%,29.4%,52.6%,88.4%,88%,77.6%,56.9%,83.3%,86.5%,
O=C(Cc1ccccc1)Nc1cccc(N=Cc2ccccc2O)c1,107%,104%,108%,115%,107%,88.1%,91.1%,99.3%,104%,111%,93.1%,98.7%,106%,114%,111%,84%,100%,101%,105%,
COc1ccccc1N(C(C)=O)C1=C(Cl)C(=O)c2ccccc2C1=O,-12.1% (active),23.7%,38%,38.6%,4.81% (active),-14.9% (active),-78% (active),8.36% (active),37.2%,-11.7% (active),38.1%,-13.2% (active),43.3%,10.5%,-29.1% (active),30.1%,-36% (active),-30.9% (active),-7.02% (active),
COc1cc(C(=O)n2nc(N3CCOCC3)c3cc(-n4cccc4)ccc32)cc(OC)c1OC,76.5%,69.3%,88.3%,92.4%,75.7%,14.4%,74.4%,72.6%,17.4%,56.6%,61.2%,52.4%,87.1%,54.9%,-9.27% (active),76.8%,71.8%,79.9%,103%,
Cc1nnc(-c2ccc3c(c2)nc(/C=C/c2ccccc2)n3C2CCCCC2)o1,88.3%,104%,85.9%,83%,82.4%,79.7%,68.6%,52.5%,92.2%,79.7%,91.5%,45.9%,95%,87.3%,84.6%,86.5%,76.1%,110%,77.4%,73.7%
O=c1ccc(=O)n(-c2nc(-c3ccc([N+](=O)[O-])cc3)cs2)[nH]1,90.7%,96.3%,104%,107%,102%,103%,95.8%,88.9%,81.3%,105%,97.7%,95.2%,114%,105%,88.4%,95%,98.1%,97.3%,102%,101%
S=c1[nH]c(=S)c2c(-c3ccccc3)c(-c3ccccc3)oc2[nH]1,97.8%,92.7%,118%,92.6%,108%,100%,97.5%,95.7%,103%,120%,109%,80.2%,107%,99%,91.2%,104%,97.5%,98.3%,80.1%,105%
CC1(C)CC[C@]23CC[C@]4(C)[C@H](CC[C@@H]5[C@@]6(C)C/C(=C/c7ccncc7)C(=O)C(C)(C)[C@@H]6CC[C@]54C)[C@H]2[C@H]1OC3,91.8%,90.9%,90.9%,91%,75.8%,72.4%,76.4%,76.5%,88.5%,68.5%,82.1%,69.9%,87.9%,65.5%,88.4%,78.1%,90.9%,58.7%,85.5%,96.6%
CC1(C)N=C(N)N=C(N)N1c1ccc(CCCCc2ccccc2)c(Cl)c1,6.38% (active),34.7%,31.6%,21.7%,4.96% (active),19.3%,-6.62% (active),15.9%,16.3%,-75.8% (active),27%,18%,52.2%,42.5%,30.6%,19.6%,29.6%,-3.79% (active),3.22% (active),33.5%
CCCn1cnc2c(c1=N)C(c1ccc(F)cc1)c1sc3c(F)cccc3c1O2 (configuration not stated),70.1%,74.7%,78.1%,52.4%,18.7%,67.5%,4.15% (active),48.1%,40.9%,86.4%,76.6%,16.9%,54.1%,63.3%,52.2%,49.6%,27.7%,32.6%,73.4%,39.3%
COc1ccc(/C=C/C(=O)c2ccc(NC(=O)CSc3nc4c([nH]3)c(=O)n(C)c(=O)n4C)cc2)cc1OC,93%,81.1%,81%,89.5%,94.6%,73.2%,96.8%,87.7%,82.3%,117%,97.4%,79.3%,95.9%,84.4%,87.5%,83%,92.6%,80.1%,87.4%,92.5%
CCCCCCCCCCCCCOC(=O)c1c(C)[nH]c(/C=C2\N=C(c3ccc[nH]3)C=C2OC)c1C,31.4%,-38.1% (active),32.7%,30.1%,16.1%,-6.46% (active),5.93% (active),-4.51% (active),22.3%,7.58% (active),29.3%,5.53% (active),41.8%,19.6%,27.7%,34.2%,49.9%,10.8%,38.7%,1.88% (active)

SMILES,growth [1],growth [2],growth [3],growth [4],growth [5],growth [6],growth [7],growth [8],growth [9],growth [10],growth [11],growth [12],growth [13],growth [14],growth [15],growth [16],growth [17],growth [18],growth [19],growth [20]
N#Cc1c(Nc2ccc(N3CCOCC3)cc2)nc(SCC(=O)c2ccc(Br)cc2)nc1-c1ccccc1,98%,108%,97.7%,92.6%,114%,99.7%,96.2%,97.3%,101%,107%,106%,99.3%,111%,109%,126%,103%,104%,98.7%,102%,97.3%
CN(C)c1ccc(/C=C(\C#N)c2cc3ccccc3[nH]2)cc1,28.4%,70.8%,38.4%,28.7%,13.3%,26.4%,-9.55% (active),41.4%,32.9%,4% (active),24.5%,14%,63.9%,31.9%,28.9%,39.8%,8.98% (active),6.06% (active),57.1%,9.05% (active)
Nc1nc(NC(=O)Nc2ccc(C(=O)O)cc2)nn1-c1ccc(S(N)(=O)=O)cc1,97.9%,92.1%,90.4%,93.6%,95.6%,78.3%,97.7%,82.8%,97.8%,111%,97.3%,102%,85.7%,75.3%,94.1%,95.1%,104%,95.9%,89.9%,95.4%
CCOc1ccc(-n2nc(C(=O)NCc3ccccc3OC)nc2-c2cc(OC)c(OC)c(OC)c2)cc1,60.7%,62.5%,52.4%,62.2%,30.5%,29%,35.7%,34.5%,41.5%,30.3%,65.2%,22.1%,87.5%,17.8%,43.5%,54.1%,34.8%,49.2%,62.7%,42.2%
COc1ccc2nc(Cl)c(/C=C3\CC(c4ccccc4)=NN(c4ccccc4)C3=O)cc2c1,78.8%,55.6%,74.6%,48.4%,67.8%,-20.3% (active),65.6%,65.2%,-4.27% (active),99.3%,76.8%,83.9%,45.2%,51.7%,10.9%,51.9%,62.6%,13.1%,75.2%,94.1%
Cc1cccc(N2CCC(=O)NC2=S)c1,98.5%,97.3%,101%,110%,104%,105%,97%,99.1%,103%,119%,116%,112%,95.9%,89.9%,115%,99.4%,103%,96.7%,105%,97.3%
COc1ccc(N2CCN(C(=O)c3sc4nc(C)c(Br)c(C)c4c3N)CC2)cc1,99.4%,74.2%,88%,80%,105%,88.9%,89.2%,91.1%,99.7%,107%,104%,97.3%,-12.3% (active),84.2%,116%,89.1%,95.6%,91.8%,99.7%,99.3%
CCOC(=O)c1cc(C(=O)c2cc(OC)c(OC)c(OC)c2)n2ccccc12,38.9%,34.5%,49.7%,28.3%,14.2%,54.1%,26%,25.7%,35.5%,-31.8% (active),24.9%,11.5%,35.6%,37.9%,-0.358% (active),55.7%,21.3%,-6.66% (active),50.1%,-21.8% (active)
NC1=Nc2cc(OCCCCN3Cc4ccccc4C3)c(OCC3CC3)cc2C12CCCC2,66.9%,37.7%,75.7%,73.2%,23.2%,29.4%,67.3%,67.5%,56.2%,-74.5% (active),65%,2.5% (active),-88.5% (active),19.3%,30.2%,56.1%,61.7%,-8.18% (active),-83.2% (active),-89.7% (active)
Cc1ccc(CNc2ccc3nc(CCC(C)C)[nH]c3c2)cc1,94.2%,89.8%,100%,99.6%,106%,56.7%,84.2%,97.6%,84%,102%,101%,79.2%,90.9%,86%,96%,91.2%,95.1%,94.4%,89.7%,96.2%
Nc1nc(N)c2c(n1)NC(c1cccc(Nc3ccnc4cc(C(F)(F)F)ccc34)c1)CC(c1ccccc1)=N2 (configuration not stated),67.1%,87.8%,91.8%,54.9%,22.6%,45%,28.8%,41.4%,67.5%,30.2%,71.9%,13.5%,67%,58.5%,44.9%,52.3%,50.1%,77.1%,69%,30.2%
COc1ccc(Nc2ncccc2/C=C/C(=O)c2cc(OC)c(OC)c(OC)c2)cc1,-8.11% (active),-43.2% (active),52%,-19.2% (active),-44.9% (active),-33.8% (active),-76.5% (active),-57.1% (active),-64.2% (active),-77% (active),6.98% (active),-26.3% (active),-5.45% (active),17.3%,-61% (active),-33.2% (active),17%,-51.1% (active),-89.7% (active),-53.4% (active)
COc1ccc(Cn2cc3c(c2-c2ccccc2)CCc2cnoc2-3)cc1,27.2%,43.6%,70.2%,30.1%,2.53% (active),52.2%,12.1%,20.5%,19.4%,-30.1% (active),-4.72% (active),13.7%,70.2%,10.4%,24.8%,16%,23.2%,-12.8% (active),78.8%,16.8%
CC1(C)N=C(N)N=C(N)N1c1cccc(CCc2ccccc2)c1,21.7%,48.1%,45.8%,45%,16.1%,63.2%,21.4%,24.8%,30.8%,29.5%,37.3%,23.1%,79.1%,68.9%,78.5%,32.4%,41.9%,23%,39.3%,55.4%
N#CC1=C(N)Oc2ccc3ccccc3c2C1c1ccc([N+](=O)[O-])cc1 (configuration not stated),78.2%,87.4%,89.3%,81.8%,93.3%,121%,73.5%,93.7%,88.1%,102%,104%,77.7%,51.4%,57.8%,94.7%,80.5%,84.6%,85.7%,89.3%,89.7%
